Screens as filed in PubChem BioAssay.
Shown are actives, neighbours in structure and some others; about 3.5% of the full set was active somewhere.
UHRF1 MBD2 ctr: human UHRF1 methylated DNA binding inhibitors; UHRF1 binding to methylated oligo, TR-FRET; 370,000 compounds, 0.75% hits; inhibition, % at 4.4 µM; AID 687016; in the data active = inhibition above about 21%;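 note: UHRF1 SRA domain binding a hemimethylated CpG hairpin DNA probe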
rCAG RNA binder: r(CAG) repeat RNA binding | 370,000 compounds, 1.3% hits | AID 651821 | inhibition, % at 3 µM | TO-PRO-1 dye displacement fluorescence;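 active = inhibition above the plate cutoff, the mean of all test compounds on that plate plus 3 SD, cut at about 35% in these data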;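 note: higher means more dye released from RNA so lower well fluorescence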
MBD2 inh: inhibitors of human MBD2 binding to methylated oligonucleotide. Q9UBB5. TR-FRET. inhibition, % at 4.4 µM. 370,000 compounds, 0.31% hits. AID 686964; in the data active = inhibition above about 13%
Target sequence (Q9UBB5 whole entry, looked up): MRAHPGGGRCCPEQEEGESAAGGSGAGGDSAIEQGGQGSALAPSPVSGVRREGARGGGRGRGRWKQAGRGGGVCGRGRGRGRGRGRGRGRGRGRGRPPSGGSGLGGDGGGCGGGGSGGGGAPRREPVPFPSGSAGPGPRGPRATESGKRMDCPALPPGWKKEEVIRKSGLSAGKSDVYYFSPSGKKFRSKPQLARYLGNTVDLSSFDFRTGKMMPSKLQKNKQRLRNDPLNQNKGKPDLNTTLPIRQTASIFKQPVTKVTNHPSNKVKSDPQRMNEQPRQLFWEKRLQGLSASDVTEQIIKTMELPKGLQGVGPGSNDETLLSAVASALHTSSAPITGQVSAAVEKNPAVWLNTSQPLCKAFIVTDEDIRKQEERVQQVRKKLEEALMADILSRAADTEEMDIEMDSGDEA
LEDGF integ inh: blocks HIV-1 LEDGF/p75-dependent DNA integration; TR-FRET IN-LEDGF/p75 DNA integration, Eu/Cy5; 370,000 compounds, 0.64% hits; inhibition, % at 3.7 µM; AID 743269;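 active = inhibition above the screen-wide mean plus 3 SD, cut at about 13% in these data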;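 note: signal is the Cy5 over europium emission ratio at 671 and 618 nm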
DNMT1 block: blocks human DNA methyltransferase DNMT1; P26358; DNMT1 molecular beacon, Hinp1I cleavage, fluorescence; inhibition (reported as % activation of signal), % at 10 µM; 360,000 compounds, 0.83% hits; in the data active = inhibition above about 50%
PG9 binder: PG9 antibody binding by small molecule; TR-FRET gp120-PG9 antibody binding; inhibition, % at 6.7 µM; 360,000 compounds, 0.43% hits; in the data active = inhibition above about 8.5%
Beacon interf DR: shows spectral interference in the DNMT1 beacon assay; 200 tested, under 10 active; IC50, µM; molecular beacon fluorescence, spectral interference counter-screen; AID 602382; shares compounds with DNMT1 block; call rule not given here
DNMT1 inh conf: confirmation of human DNMT1 inhibitors; DNMT1 molecular beacon HinP1I cleavage, fluorescence; inhibition, % at 10 µM; shares compounds with DNMT1 block; 2,300 compounds, 8% hits;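 active = average inhibition of at least 30% in the single-concentration confirmation test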
DNMT1 interf: shows spectral interference in the DNMT1 beacon assay | shares compounds with DNMT1 block | DNMT1 molecular beacon spectral interference counterscreen, fluorescence 485/520 | activation (fluorescence interference), % at 10 µM | 2,300 compounds, 1% hits;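 active = activation of at least 30% at 10 µM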;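 note: DNMT1 catalytic domain with a HinP1I cleavage step and a FAM/dabcyl DNA beacon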
Large screens that a line does not name were inactive (follow-up assays come after a bar, where shown).

CCS(=O)(=O)N1Cc2ccccc2CC1C(=O)N1CCN(c2cccc(C)c2C)CC1 (stereo unspecified)	DNMT1 block 64.8 | DNMT1 inh conf inactive | DNMT1 interf inactive
c1ccc(-c2c[nH]c3cccc(-c4cc5ccccc5o4)c23)cc1	none (no result: DNMT1 block, PG9 binder)
COC(=O)c1sccc1NS(=O)(=O)c1ccc(OC)cc1	none
O=C(Cn1cnnn1)OCC(=O)c1ccc(Cl)s1	DNMT1 block 58 | DNMT1 inh conf inactive | DNMT1 interf inactive
NS(=O)(=O)c1ccc(N/N=C/c2cn(-c3ccccc3)nc2-c2cccs2)c([N+](=O)[O-])c1	none | DNMT1 inh conf inactive | DNMT1 interf inactive
CCn1nnnc1NCc1ccc(N2CCCC2)cc1	DNMT1 block 82 | DNMT1 inh conf inactive | DNMT1 interf inactive
O=C(N/N=C/c1coc2ccccc2c1=O)c1cn(-c2ccccc2)nc1-c1ccc(F)cc1	DNMT1 block 59.5 | DNMT1 inh conf inactive | DNMT1 interf inactive
CCCn1c(N)c(NCCN2CCOCC2)c(=O)n(CC(=O)NCc2ccccc2)c1=O	DNMT1 block 86.1 | DNMT1 inh conf inactive | DNMT1 interf inactive
Cc1cc2c(s1)c1cnn(Cc3c(Cl)ccc(C)c3F)c(=O)c1n2C	none (no result: rCAG RNA binder, DNMT1 block, PG9 binder)
CCOC(=O)c1c(NC(=O)CSc2nnc(C)s2)sc2c1CCCCC2	none
CN(C)C(CNC(=O)C1CC(=O)N(Cc2ccccc2)C1)c1ccccc1 (stereo unspecified)	none
CCCCCCn1c(COc2ccccc2F)nnc1SCC(=O)NC1CCS(=O)(=O)C1 (stereo unspecified)	none
O=C(/C=C/c1ccco1)c1ccc(NC(=O)C23CC4CC(CC(C4)C2)C3)cc1	DNMT1 block 72.4 | DNMT1 inh conf inactive | DNMT1 interf inactive
CCNC(=O)c1c(NC(=O)c2cc(-c3cc(C)ccc3O)n[nH]2)sc2c1CCCC2	DNMT1 block 76.0 | DNMT1 inh conf inactive | DNMT1 interf inactive
CC(C)Oc1ccc(S(=O)(=O)N2CCCCC2)cc1NC(=O)C1=NN(c2ccccc2)C(=O)CC1	none
CC(=O)N1CCc2cc(S(=O)(=O)C(C)CC(=O)NCc3ccco3)ccc21 (stereo unspecified)	none
CCOC(=O)C1=C(N)n2c(s/c(=C\c3ccco3)c2=O)=C(C(=O)OCC)C1c1ccco1 (stereo unspecified)	none (no result: UHRF1 MBD2 ctr, rCAG RNA binder, MBD2 inh, LEDGF integ inh, PG9 binder)
COc1ccc(Cn2c(-c3ccco3)nc3oc4cc(OC)ccc4c(=O)c3c2=O)cc1	DNMT1 block 61.3 | DNMT1 inh conf inactive | DNMT1 interf inactive
Cc1nc2cc(-c3ccc(F)cc3)[nH]n2c(=O)c1C	none
COc1ccc(S[C@]2(C(=O)N3CCOCC3)CC(=O)N(C(=O)C3CC3)[C@@H]2c2ccc(OC)cc2)cc1	none (no result: DNMT1 block, PG9 binder)
O=[N+]([O-])c1ccccc1/C=C/C=N/n1c(-c2cc(-c3ccccc3)n[nH]2)n[nH]c1=S	DNMT1 block 53 | DNMT1 inh conf inactive | DNMT1 interf inactive
Cc1ccc(CNC(=O)c2cc3c(s2)CS(=O)(=O)C3)cc1	none
O=C(COC(=O)c1ccc([N+](=O)[O-])s1)Nc1ccc(Cl)cn1	none
O=C(/C=C/c1ccc(Br)cc1)NC(=S)Nc1ccc(S(=O)(=O)Nc2nccs2)cc1	DNMT1 block 86 | Beacon interf DR inactive | DNMT1 inh conf 67 | DNMT1 interf inactive
COc1ccc(OC)c(CN2C(=O)c3ccccc3C2c2nnnn2C2CCCC2)c1 (stereo unspecified)	none (no result: DNMT1 block)
COc1ccc(/C=C2/C(=O)N(Cc3ccccc3)N=C2C)cc1	none
